The list is not random: actives were taken first. Their share in the collection is about 1.5%.
sEH activator: increases human soluble epoxide hydrolase activity | AID 717 | activation, % at 2 µM | 91,000 compounds, 0.04% hits | purified human sEH enzymatic activity, activator screen; in the data active = activation above about 37%
PLAP act: human PLAP activation. activation fold at 20 µM. P05187. AID 696. 96,000 compounds, 1.2% hits. purified PLAP enzyme, luminescent substrate read-out; stronger effect = higher value; in the data active = activation fold above about 2
Target sequence (P05187 whole entry, looked up): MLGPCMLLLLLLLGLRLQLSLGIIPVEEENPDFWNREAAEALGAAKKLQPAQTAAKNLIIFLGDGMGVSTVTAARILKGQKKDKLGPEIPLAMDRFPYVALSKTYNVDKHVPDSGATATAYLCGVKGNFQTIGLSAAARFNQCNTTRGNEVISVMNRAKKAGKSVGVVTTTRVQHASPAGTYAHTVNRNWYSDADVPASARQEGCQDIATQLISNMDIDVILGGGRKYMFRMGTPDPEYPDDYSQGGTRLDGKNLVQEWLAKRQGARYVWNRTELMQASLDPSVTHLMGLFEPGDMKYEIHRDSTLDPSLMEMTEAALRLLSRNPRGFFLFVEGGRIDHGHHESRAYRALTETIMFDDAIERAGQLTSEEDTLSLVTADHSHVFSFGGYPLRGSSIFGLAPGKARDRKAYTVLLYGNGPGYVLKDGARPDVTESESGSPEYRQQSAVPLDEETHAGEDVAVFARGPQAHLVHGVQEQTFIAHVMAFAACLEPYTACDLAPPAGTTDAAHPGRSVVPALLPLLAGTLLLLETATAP
sEH inh: soluble epoxide hydrolase (human) inhibition | recombinant human sEH enzymatic activity assay | 91,000 compounds, 0.34% hits | inhibition, % at 2 µM; in the data active = inhibition above about 80%
BAP1 block: blocks human BAP1 ubiquitin-AMC hydrolysis. Q92560. recombinant BAP1, Ub-AMC hydrolysis fluorescence kinetic; stronger effect = lower value. calls only at 20 µM. 72,000 compounds, 0.48% hits. AID 436;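 active = activity remaining at or below 50% of control, provided the compound also passes the data quality filters; inactive = the rest, including low values that fail the filters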;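 also: 100% = DMSO wells rate and 0% = substrate alone blank rate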
BAP1 inh conf: BAP1 (human) enzyme inhibition, confirmed. shares compounds with BAP1 block. purified BAP1, Ub-ethyl ester hydrolysis, HPLC; stronger effect = lower value. % of control activity, % at 20 µM. 310 compounds, 8% hits. AID 753;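 active = percent of control activity at or below 60%; inconclusive = HPLC trace unusable from injection failure or solvent front hiding peaks; inactive = the rest, plus ubiquitin peak ratio over a set limit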
* hit, by the source's call; i = inactive; ? = inconclusive; · = no result given; + = active, no number.

SMILES	sEH activator	PLAP act	sEH inh	BAP1 block	BAP1 inh conf
COc1ccc(Cn2nnnc2C(c2ccccn2)N2CCN(c3cc(Cl)ccc3C)CC2)cc1 (stereo unspecified)	·	1.6	·	+	84
O=C(Nc1cccc2ccccc12)c1ccccc1F	·	·	·	i	·
CCCCCCNC(=O)C(C#N)c1nc2ccccc2nc1N1CCCC1 (stereo unspecified)	1	1	0	+	70
C/C(=N\OC(=O)c1ccc(F)cc1)c1nccs1	1	0.9	-1	·	·
O=S(=O)(c1ccc2c(c1)oc1ccccc12)N1CCOCC1	-5	0.9	3	+	112
COc1ccccc1N1CCN(c2nc3ccccc3nc2C(C#N)C(=O)OC(C)C)CC1 (stereo unspecified)	0	1	-4	+	117
CC1=C(C(=O)OCC(C)C)C(c2ccc(Br)cc2)NC(=O)N1 (stereo unspecified)	·	·	·	i	·
O=C(O)Cn1cc(C(=O)c2cccs2)c2ccccc21	12	1.1	-9	+	148
CCOc1ccccc1NC(=O)c1c(NC(=O)C(C)(C)C)sc2c1CCC2	·	·	·	i	·
Cc1ccc(-n2nnnc2SCC(=O)Nc2cccc(NC(=O)c3ccco3)c2)cc1C	-16	0.8	17	+	92
CC12CC3(C)CC(C)(C1)CC(C(=O)NCCO)(C2)C3	·	·	·	i	·
[O-][n+]1onc2ncc(Br)cc21	·	·	·	i	·
Cc1sc2nc(CN3CCOCC3)nc(N3CCC(C(N)=O)CC3)c2c1C	-5	·	6	i	129
CCOC(=O)C1Cn2c(nc3c(c2=O)C2(CCCC2)Cc2ccccc2-3)S1 (stereo unspecified)	·	1.5	·	+	97
CN(c1ccc(C(=O)NCCc2ccccc2)cc1)S(=O)(=O)c1ccccc1	·	·	·	i	·
CC(C)Cn1cc(C(=O)N2CCN(c3ccccn3)CC2)c2c3ccccc3n(C)c2c1=O	2	1.6	-3	+	143
O=C1[C@H]2[C@@H](C(=O)N1c1cc(Cl)cc(Cl)c1)[C@]1(C(=O)Nc3ccccc31)N1CCC[C@@H]21	9	1.4	-11	+	95
Nc1ccc2c(c1)C(=O)N(CCO)C2=O	·	·	·	i	·
COc1ccc(N2CSC3=C(C#N)C(c4ccc(OC)c(OC)c4)CC(=O)N3C2)c(OC)c1 (stereo unspecified)	-11	1.4	10	i	·
CCOC(=O)N1CCN(C(=O)c2cccn3c(=O)c4sccc4nc23)CC1	9	1.1	-9	+	100
O=C(c1ccco1)[C@@H]1[C@@H]2C(=O)N(c3ccc(Br)cc3)C(=O)[C@@H]2C2c3ccccc3C=CN21 (stereo partly specified)	0	1.2	-1	+	91
CC1=C(C(=O)Nc2ccccc2C)C(c2ccccc2Cl)NC(=S)N1 (stereo unspecified)	·	·	·	i	·
CCOC(=O)C1CCCN(c2ccc(NC(=O)c3snc4c(=O)[nH]cnc34)cc2)C1 (stereo unspecified)	·	1.8	·	+	103
Cc1ccc(-c2nc3s/c(=C\c4ccco4)c(=O)n3n2)cc1	2	1.2	-2	+	55*
C=CCn1c(-c2cc(OC)c(OC)c(OC)c2)n[nH]c1=S	4	1.1	1	+	87
SMILES	sEH activator	PLAP act	sEH inh	BAP1 block	BAP1 inh conf
Cc1ccc(CNC(=O)C2CCCN(c3nc4ccccc4o3)C2)cc1 (stereo unspecified)	·	·	·	i	·
N#Cc1c(NC(=O)CCN2C(=O)c3ccccc3C2=O)oc(-c2ccccc2)c1-c1ccccc1	-13	1.1	14	+	50*
COc1ccc(C2CC(=O)N3CN(c4ccc(C)c(Cl)c4)CSC3=C2C#N)cc1OC (stereo unspecified)	9	1.4	-10	+	?
O=C(Nc1ccc(F)cc1F)c1cc2n(n1)C(C(F)(F)F)C1CCCCC1N2 (stereo unspecified)	13	1	-16	+	117
Cc1cc(NC(=O)C2CCCN(S(=O)(=O)c3c(C)noc3C)C2)n[nH]1 (stereo unspecified)	-4	0.8	5	i	·
Cc1cccc(OCC(=O)Nc2ccc(N3CCN(S(C)(=O)=O)CC3)cc2)c1C	-50	1.1	50	+	98
O=C(CN1CCC(Cc2ccccc2)CC1)NC(=O)NCc1ccco1	·	1.3	·	i	·
Cc1ccc(-n2ncc3c(=O)n(CC(=O)Nc4cccc(Cl)c4)cnc32)cc1C	-12	1	11	+	79
CCOC(=O)c1c(NC(=O)CSc2nnc(CNc3ccc(F)cc3)o2)sc(C)c1C	4	1.6	-4	+	?
O=C(Nc1cc2cccc([N+](=O)[O-])c2oc1=O)c1ccc(Cl)cc1	·	·	·	i	·
CCC(CC)C1C(C#N)=C(N)Oc2n[nH]c(-c3ccccc3)c21 (stereo unspecified)	-1	0.8	1	·	·
CC(=O)C(C(C)=O)c1c(Cl)c(O)c(O)c2c(C(=O)c3ccccc3)coc12	8	1.4	-6	+	64
O=C(NCc1ccccn1)Nc1ccc2c(c1)OCO2	0	1	1	+	111
COc1ccc(Br)cc1/C=c1\sc2nc(-c3ccco3)nn2c1=O	·	1.9	·	+	75
O=C(NCCCn1ccnc1)c1cccc(S(=O)(=O)Nc2ccccc2F)c1	-9	1.3	10	·	·
c1ccc(-n2cnnc2SCc2nc3ccccc3s2)cc1	-5	0.8	5	+	111
NS(=O)(=O)c1ccc(N=Cc2ccc(F)cc2)cc1	·	·	·	i	·
CCCNC(=O)COC(=O)c1ccc(OCC(=O)Nc2ccccc2OC)c(OC)c1	-32	0.8	32	·	·
COC(=O)[C@H](CCSC)NC(=O)Nc1ccc(OC)cc1OC	8	0.8	-6	·	·
CCc1nc(SCC(=O)Nc2ccc3c(c2)OCCO3)c2oc3ccccc3c2n1	-40	1	39	+	?
COc1ccc(NC(=O)c2c(NC(=O)CNCc3ccco3)sc3c2CCC3)c(OC)c1	-11	1.7	10	+	?
COc1ccc(CNS(=O)(=O)c2ccc(S(=O)(=O)N3CCCCC3)cc2)cc1	·	0.8	·	+	?
CCOC(=O)c1sc(NC(=O)c2noc3c2CCCC3)c(C(=O)OCC)c1C	-18	·	18	+	i
COc1cccc2sc(=NC(=O)c3ccc(C(C)(C)C)cc3)n(C)c12	·	·	·	i	·
CCS(=O)(=O)N1CCC(NC(=O)C2CCCCC2)CC1	-7	1	8	i	·
Cc1ccc(NC(=O)N2CCC(C(=O)NCCC3=CCCCC3)CC2)cc1	-39	0.8	38	+	67
O=C(Nc1cccc(C(F)(F)F)c1)c1ccc(Br)c([N+](=O)[O-])c1	·	·	·	i	·
N#Cc1nc(-c2ccccc2F)oc1NCCN1CCOCC1	22	1.2	-25	+	87

Screening results: PubChem BioAssay, several laboratories
